# In PubChem BioAssay (NCATS):
# Results filed as inconclusive are left out. Activity calls are given as the source filed them. Calls come from the whole dose curve; as a rule, active = well fitted activation curve with a large enough effect; inconclusive = small, poorly fitted or top-dose-only effect; inactive = no such curve, though single readings can be large or run the other way.
# Test: qHTS for Activators of Parkin Expression: LOPAC Validation Assay (FLuc Reporter) (AID 720573;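 for activation: 0% = DMSO and 100% = positive control compounds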)
# Conditions: Cell line, PRKN promoter firefly luciferase reporter; series mostly up to 46.1 µM; activation: at the top concentration
# Source text: Parkin is an E3 ubiquitin ligase localized in the cytosol of cells expressed in many tissues, including brain, skeletal muscle, heart and liver tissues. One hour after stress induction by mitochondrial uncouplers (which mimic mitochondria damage by decreasing the mitochondrial inner membrane electrochemical gradient that is used to produce ATP), Parkin translocates from the cytosol to mitochondria in many cultured cell types, including neurons and HeLa cells. Administration of other mitochondrial poisons, such as Paraquat and azide in cells lacking mitochondrial DNA (mtDNA), induces Parkin translocation to mitochondria. […] It was proposed that Parkin (together with Pink1) mediates a mitochondrial quality control pathway to maintain organelle population fidelity by removing damaged mitochondria. Understanding the normal physiologic role of Parkin (and Pink1) may uncover novel treatment strategies for sporadic Parkinson's disease patients with mutation in these genes.
# A cell based qHTS in 1536 well format was developed assess modulation of Parkin expression using a neuronal cell line that stably expresses a stably expresses a luminescent coincidence reporter (FLuc and NLuc reporters) behind the Parkin promoter. The LOPAC library is used to validate the assay for quantitative high-throughput screening. The data herein reports the signal from the FLuc reporter. An increase in this signal = activation of Parkin expression. For this assay , a positive control normalized signal increase corresponding to a high quality qHTS curve class in both luminescent channels is the desired outcome for this assay.
# NIH Chemical Genomics Center [NCGC]
# NIH Molecular Libraries Probe Centers Network [MLPCN]
# Assay Submitter (PI): Richard Youle, National Institute of Neurological Disorders and Strokes (NINDS), NIH
# [1] Narendra, D., et al., Parkin is recruited selectively to impaired mitochondria and promotes their autophagy. J Cell Biol, 2008. 183(5): p. 795-803.
# [2] Suen, D.F., et al., Parkin overexpression selects against a deleterious mtDNA mutation in heteroplasmic cybrid cells. Proc Natl Acad Sci U S A, 2010. […] 11835-40.
# [3] Cheng K, Inglese J. A coincedence reporter-gene system for high-throughput screening. Nat Methods. 2012: 9(10);937
# Five microliters (1,500 cells/well) of the Parkin coincidence reporter cells were seeded to 1536 well assay plates (Greiner Catalog # 789173-F) and incubated at 37 C, 5% CO2 for 24 hours. Compounds (23 nL) were pinned using the Kalypsys robotic system equipped with 1536 pin head adaptor in 7-point dose response. The assay plates were incubated for additional 24 hr at 37 C, 5% CO2 followed by a volume reduction in each well to 2 uL using an automated plate washer/aspirator. Following the volume reduction,2 uL of FLuc detection reagent and plates were incubated for 10 minutes at room temperature. The FLuc luminescence signal was obtained using the PerkinElmer ViewLux plate imager and then 2 uL of NanoLuc detection reagent was added to the plates. After another 10 minute incubation, NanoLuc signal was obtained using the PerkinElmer ViewLux plate imager as before. Data from each channel was normalized to DMSO (neutral control) and the positive control compounds (100%).
# Potency is the fitted concentration of half-maximal effect.
SMILES,activation,Potency
C=CCN1CCc2c(cc(O)c(O)c2Br)[C@@H](c2ccccc2)C1,0.468% (inactive),
O=c1onc2n1-c1cc(Br)ccc1OC2,-6.69% (inactive),
C=C1C[C@@]23CC[C@H]4[C@@](C)(CCC[C@@]4(C)C(=O)OC4OC(CO)C(O)C(O)C4O)[C@@H]2CC[C@]1(OC1OC(CO)C(O)C(O)C1OC1OC(CO)C(O)C(O)C1O)C3 (stereo not given in full),-12.5% (inactive),
CN1CCN(c2nc3cc(C(F)(F)F)ccc3n3cccc23)CC1,-13% (inactive),
CCCCCCCC/C=C\CCCCCCCC(=O)NCCc1ccc(O)c(O)c1,-24.4% (inactive),
c1ccc(C2CN3CCSC3=N2)cc1 (stereo not given),-6.25% (inactive),
CN1CCc2cc(Cl)c(O)cc2[C@@H](c2ccccc2)C1,-10.6% (inactive),
Cc1cccc(C(=O)NCN2CCN(c3ccccc3C#N)CC2)c1,0.712% (inactive),
COc1cc(CC(=O)O)ccc1O,-5.85% (inactive),
NC1(C(=O)O)CC1,-9.42% (inactive),
N[C@@H](Cc1ccc(O)c(I)c1)C(=O)O,-5.63% (inactive),
NC(=O)c1ccccc1,-12.7% (inactive),
c1ccc2c(c1)CC(N1CCN(c3cccc4c3OCCO4)CC1)C2,-8.75% (inactive),
Brc1c(Br)c(Br)c2[nH]cnc2c1Br,-37.9% (inactive),
[Li+],0.609% (inactive),
CCC1(O)CC2CN(CCc3c([nH]c4ccccc34)[C@@](C(=O)OC)(c3cc4c(cc3OC)N(C)C3[C@]45CCN4CC=C[C@@](CC)([C@@H](OC(C)=O)[C@]3(O)C(=O)OC)[C@H]45)C2)C1 (stereo not given in full),-29% (inactive),
CSc1nc(N)c2ncn([C@@H]3O[C@H](COP(=O)(O)OP(=O)(O)O)C(O)[C@H]3O)c2n1 (stereo not given in full),-4.87% (inactive),
CN(C)CCCc1cc(C(=O)Nc2ccc(-c3ccncc3)cc2)ccc1O,-6.39% (inactive),
N[C@H](C(=O)O)[C@H](O)C(=O)O,-2.77% (inactive),
O=c1onc2cnc3ccccc3n12,-0.596% (inactive),

SMILES,activation,Potency
CCCC[C@@]1(C2CCCC2)Cc2cc(OCC(=O)O)c(Cl)c(Cl)c2C1=O,-10.3% (inactive),
CCCC(=O)NCCc1c2n(c3ccc(OC)cc13)CCCc1ccccc1-2,-3.1% (inactive),
CC(C)Cn1c(=O)n(C)c(=O)c2[nH]cnc21,-0.315% (inactive),
O[Si](CCCN1CCCCC1)(c1ccc(F)cc1)C1CCCCC1 (stereo not given),-4.21% (inactive),
CN1CCC2(CCN3CCc4c(oc5ccccc45)C3C2)N(C)C1=O (stereo not given),-1.03% (inactive),
Clc1nccc2c1ccc1ccccc12,19% (inactive),
COc1ccc(CCN(C)CCc2ccc(OC)c(OC)c2)cc1OC,-1.18% (inactive),
CC(=O)N[C@@H](Cc1c[nH]c2ccccc12)C(=O)OCc1cc(C(F)(F)F)cc(C(F)(F)F)c1,4.05% (inactive),
CC(=O)O[C@H]1Cc2ccccc2N(C(N)=O)c2ccccc21,-7.64% (inactive),
COc1cc(/C=C(\C#N)C(=O)c2ccc(O)c(O)c2)cc(I)c1O,-5.6% (inactive),
Cn1c(=O)c2c(nc(/C=C/c3cccc(Cl)c3)n2C)n(C)c1=O,-6.52% (inactive),
CC(O)C(O)[C@H]1CNc2nc(N)[nH]c(=O)c2N1 (stereo not given in full),0.24% (inactive),
NC1(C(=O)O)CCCCC1,-9.16% (inactive),
Cc1nc(N=Nc2ccc(C(=O)O)cc2)c(COP(=O)(O)O)c(C=O)c1O,-1.54% (inactive),
O=C1Cc2c([nH]c3ccc(Br)cc23)-c2ccccc2N1,,2590 nM (active)
NC1(C(=O)O)CCc2cc(C(=O)O)ccc21 (stereo not given),-2.74% (inactive),
COc1ccccc1N1CCN(CCCNc2c(C)c(=O)n(C)c(=O)n2C)CC1,2.47% (inactive),
O=c1[nH]c(=O)c2nc3ccccc3nc2[nH]1,-8.92% (inactive),
c1ccc(C(NCc2cccnc2)(c2ccccc2)c2ccccc2)cc1,-8.84% (inactive),
C=CCN1CCc2cc(O)c(O)cc2C(c2ccccc2)C1 (stereo not given),-0.699% (inactive),
